Screening data as filed in PubChem BioAssay.
NCOA2 inhibitor: inhibits human steroid receptor coactivator 2 | inhibition, % at 9 µM | Q15596 | HEK293 GAL4-SRC2 luciferase reporter, luminescence | AID 651957 | 370,000 compounds, 0.17% hits;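 active means inhibition above the mean inhibition of all tested compounds plus 3 SD, set per campaign, cut at about 52% in these data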;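 further: 0% = DMSO treated cells and 100% = cells given Gossypol at 36 µM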
COUP-TFII inh: blocks human COUP-TFII nuclear receptor; P24468; HEK293T NGFI-A luciferase reporter, luminescence; inhibition, % at 8.6 µM; 370,000 compounds, 0.7% hits; AID 686940;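 active means inhibition above a per-plate cutoff, mean inhibition of test wells between control levels plus 3 SD, cut at about 38% in these data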;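 further: cells cotransfected with COUP-TFII expression vector driving the NGFI-A reporter; 0% = median of COUP-TF2 test wells and 100% = reporter-only cells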
NCOA3 inh: human NCOA3 inhibition | Q9Y6Q9 | HEK293 GAL4-SRC3 luciferase reporter, luminescence | inhibition, % at 3.6 µM | 360,000 compounds, 0.17% hits | AID 588352;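 active means inhibition above a per-campaign cutoff, the mean of all compounds plus 3 SD, cut at about 60% in these data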;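 further: 0% = DMSO-treated cells and 100% = gossypol-treated cells at 36 µM; higher means less SRC3-driven luciferase light from the GAL4 reporter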
NCOA1 inh: human NCOA1 inhibition. Q15788. inhibition, % at 3.6 µM. HEK293 GAL4-SRC1 luciferase reporter, luminescence. AID 588354. 360,000 compounds, 0.12% hits;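 active means inhibition above the campaign mean plus 3 SD, with each screening campaign given its own cutoff, cut at about 60% in these data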;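 further: 0% = DMSO treated cells and 100% = gossypol at 36 µM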
Target sequence (Q15788 whole entry, looked up, the tested form may be a part): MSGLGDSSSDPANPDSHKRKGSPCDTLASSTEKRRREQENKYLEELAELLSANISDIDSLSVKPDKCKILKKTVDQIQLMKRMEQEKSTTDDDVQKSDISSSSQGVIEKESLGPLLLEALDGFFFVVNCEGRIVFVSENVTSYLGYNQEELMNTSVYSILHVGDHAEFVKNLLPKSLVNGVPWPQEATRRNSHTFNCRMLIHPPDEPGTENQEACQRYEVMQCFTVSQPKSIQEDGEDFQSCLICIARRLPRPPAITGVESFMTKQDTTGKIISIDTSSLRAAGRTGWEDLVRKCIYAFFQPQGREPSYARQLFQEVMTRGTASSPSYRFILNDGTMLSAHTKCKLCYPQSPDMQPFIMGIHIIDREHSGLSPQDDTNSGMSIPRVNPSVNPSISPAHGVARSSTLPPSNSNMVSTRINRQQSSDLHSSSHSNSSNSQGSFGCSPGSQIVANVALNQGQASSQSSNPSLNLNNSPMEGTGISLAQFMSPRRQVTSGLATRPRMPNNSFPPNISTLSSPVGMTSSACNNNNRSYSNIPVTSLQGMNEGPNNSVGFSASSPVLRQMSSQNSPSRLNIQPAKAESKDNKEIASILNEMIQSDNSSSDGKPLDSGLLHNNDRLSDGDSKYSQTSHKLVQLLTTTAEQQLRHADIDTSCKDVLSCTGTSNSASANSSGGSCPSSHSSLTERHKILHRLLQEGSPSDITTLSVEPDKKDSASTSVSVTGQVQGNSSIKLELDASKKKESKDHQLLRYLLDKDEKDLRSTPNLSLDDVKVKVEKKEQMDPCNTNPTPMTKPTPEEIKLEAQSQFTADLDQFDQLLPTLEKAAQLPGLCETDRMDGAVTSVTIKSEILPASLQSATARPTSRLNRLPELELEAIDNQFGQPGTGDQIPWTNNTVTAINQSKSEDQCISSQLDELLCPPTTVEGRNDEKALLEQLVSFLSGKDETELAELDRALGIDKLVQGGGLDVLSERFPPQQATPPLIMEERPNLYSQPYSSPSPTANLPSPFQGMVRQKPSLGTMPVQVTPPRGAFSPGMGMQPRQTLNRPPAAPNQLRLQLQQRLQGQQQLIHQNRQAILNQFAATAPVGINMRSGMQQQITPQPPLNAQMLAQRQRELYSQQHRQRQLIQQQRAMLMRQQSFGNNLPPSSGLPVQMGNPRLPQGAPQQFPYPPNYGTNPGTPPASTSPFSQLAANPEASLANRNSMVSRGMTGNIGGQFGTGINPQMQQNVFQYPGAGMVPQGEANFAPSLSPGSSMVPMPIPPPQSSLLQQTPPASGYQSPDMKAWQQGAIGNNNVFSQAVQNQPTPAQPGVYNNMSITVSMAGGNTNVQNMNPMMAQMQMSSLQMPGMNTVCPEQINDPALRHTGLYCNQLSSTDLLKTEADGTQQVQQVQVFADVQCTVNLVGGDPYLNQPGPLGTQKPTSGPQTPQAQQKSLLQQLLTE
Efflux pump inh: blocks antifungal efflux pumps in multiplex yeast assay; S. cerevisiae Candida pump triplex, Nile Red efflux; inhibition, % at 10 µM; 330,000 compounds, 0.44% hits;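 active means plate passing quality check with inhibition over a set limit, or well fluorescence over plate mean plus 4 SD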;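 further: Nile Red retained in pooled yeast measured as flow cytometry median fluorescence; 0% = buffer negative control and 100% = Enniatin B positive control; higher means more Nile Red kept so more efflux inhibition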
NR5A2 inv ag: suppresses constitutive activity of human LRH-1; HEK293T StAR-luciferase reporter, LRH-1 transfected, 24 h; inhibition, % at 3.6 µM; 360,000 compounds, 0.13% hits; AID 602396;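 active means inhibition above the mean inhibition of all tested compounds plus 3 SD, cut at about 73% in these data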;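 further: 0% = DMSO wells and 100% = reporter-only cells lacking LRH-1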
VP16 Luc counter: VP16 inhibition counter-screen for COUP-TFII; shares compounds with COUP-TFII inh; HEK293 Gal4-VP16 luciferase reporter, luminescence; inhibition, % at 8.5 µM; 2,500 compounds, 25% hits; in the data active means inhibition above about 13%
COUP-TFII conf: COUP-TFII (NR2F2) inhibition, confirmation assay | shares compounds with COUP-TFII inh | HEK293 NGFI-A luciferase reporter, luminescence | inhibition, % at 8.5 µM | 2,500 compounds, 45% hits | AID 687008;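 active means mean inhibition over three repeats above a set limit taken from the earlier primary screen, cut at about 38% in these data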;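 further: 100% = cells given the luciferase reporter alone without the COUP-TF2 vector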
The depositor's hits bear a star; . = no result given; ! = not active in a repeat. Shown are actives, neighbours in structure and some others; about 1.2% of the full set was active somewhere.

SMILES	NCOA2 inhibitor	COUP-TFII inh	NCOA3 inh	NCOA1 inh	Efflux pump inh	NR5A2 inv ag	VP16 Luc counter	COUP-TFII conf
Cc1cc(/C=C2/SC(=S)N(c3cccc(Cl)c3)C2=O)c(C)n1-c1cccnc1	2	65*	11	12	0	36	-22	64*
CCc1ccc(C(=O)Nc2ccc(OC)c(S(=O)(=O)N3CCCCC3)c2)cc1	30	58*	20	10	0	23	-2	34
COc1ccc(CN(C)C(=O)c2cccc(NC(=O)CC3SC(N4CCCCC4)=NC3=O)c2)c(OC)c1 (centres undefined)	27	58*	45	13	.	19	0	44*
COc1cccc(/C=N/Nc2nccnc2Cl)c1O	5	-60	44	8	.	32	.	.
Cc1cc(/C=C2\SC(=S)N(C)C2=O)c(C)n1-c1ccc(O)cc1	73*	84*	81*	80*	0	72	68*	98*
Cc1cccc(-n2ncc3c2CCCC3NC(=O)Cn2cccn2)c1C (centres undefined)	-9	2	-1	6	0	-2	.	.
S=C(Nc1ccccc1)Nc1ccc(OCc2ccc(Cl)cc2Cl)cc1	82*	76*	60	55	0	50	70*	71*
O=C1COc2ccc(-c3csc(=Nc4ccc(OC(F)F)cc4)n3CC3CCCO3)cc2N1 (centres undefined)	20	6	15	2	0	22	.	.
COc1cc2cc(C(=O)Nc3ccc4c(c3)OCCO4)[nH]c2cc1OC	40	48*	55	54	0	46	-47	-9
NC(=O)CC(NC(=O)c1ccc(Br)cc1)c1ccc(N2CCC(Br)CC2)c([N+](=O)[O-])c1 (centres undefined)	-14	19	-5	-24	0	15	.	.
CCOc1ccccc1N1CCN(Cc2cccc(OC)c2O)CC1	-1	6	9	8	0	21	.	.
CC(=O)Nc1ccc(SCC(=O)c2cc(C)n(-c3ccccc3)c2C)cc1	26	54*	47	38	1	8	23*	40*
COc1ccc(OC)c(S(=O)(=O)N/N=C\c2ccc3c(c2)OCO3)c1	-22	-8	-7	-63	0	22	.	.
COc1ccc(N2CCN(C(=O)CSc3nnc4n3C(C)(C)Cc3ccccc3-4)CC2)cc1	-32	-8	-4	-13	0	5	.	.
CC1CCC(C(C)C)C(OC(=O)C[n+]2cc(-c3ccc(Cl)cc3)n3c2CCC3)C1 (centres undefined)	0	3	-9	7	0	-1	.	.
CN(C)/C=C(\C(=O)c1cccc(Cl)c1)c1nnnn1-c1ccccc1	0	-25	28	2	0	4	.	.
COc1ccc(/C=C2\CC/C(=C\c3ccc(OC)c(OC)c3)C2=O)cc1OC	65*	51*	51	45	0	7	32*	50*
Cc1cc(Nc2c(C)n(C)n(-c3ccccc3)c2=O)n2c(nc3cc(F)c(F)cc32)c1C#N	.	.	.	.	0	.	.	.
CC(C)Cn1c(N)c(C(=O)CSc2ccccc2)c(=O)n(C)c1=O	8	-2	13	0	1	-16	.	.
Cc1ncoc1C(=O)NC1CCCc2c1cnn2-c1cc(F)cc(F)c1 (centres undefined)	-23	-3	-24	15	.	-16	.	.
COC(=O)c1cccc(CC2(C)C(=O)Nc3cc(-c4ccccc4Cl)ccc32)c1 (centres undefined)	-31	2	-62	-13	.	-44	.	.
O=C(Nc1nc2cc3c(cc2s1)OCO3)C1=COCCO1	44	54*	19	9	0	-65	-27	7
Cc1ccc(NC(=O)/C=C/c2ccco2)cc1S(=O)(=O)N1CCCCCC1	21	50*	23	-9	0	-14	0	31
COC(=O)C1=C(C(=O)OC)[C@@]2([C@H](Cc3ccc(C)cc3)Nc3ccccc3)C=C[C@@H]1O2	.	49*	.	.	.	.	-2	24
COc1ccc(CCN2C(=O)CSC2=Nc2ccc(C(C)C)cc2)cc1OC	29	64*	-1	18	0	30	14*	62*
SMILES	NCOA2 inhibitor	COUP-TFII inh	NCOA3 inh	NCOA1 inh	Efflux pump inh	NR5A2 inv ag	VP16 Luc counter	COUP-TFII conf
Cc1nn(C)c(C)c1/C=C/C(=O)c1ccc(Cl)cc1Cl	-12	47*	23	9	0	33	-9	38*
Cc1ccc2nc(C3CCCN(C(=S)Nc4cccc(C)c4C)C3)[nH]c2c1 (centres undefined)	3	-7	20	-6	0	-26	.	.
CCC(C)(C)c1ccc(OCCCC[n+]2ccccc2)c(C(C)(C)CC)c1	-25	54*	36	8	1	44	7	16
CC(=O)N(C)C[C@@H]1Oc2ncc(Br)cc2C(=O)N([C@H](C)CO)C[C@@H]1C	-11	7	-3	-15	.	-5	.	.
CCN(C(=O)C1CCN(c2nc(-c3ccc(OC)cc3)no2)CC1)c1ccc(OC)cc1	30	52*	26	6	0	39	-1	30
CCOC(=O)N1CCC(Nc2ncnc3c2cnn3-c2ccc(C)cc2C)CC1	26	59*	26	31	0	24	3	43*
COc1cc(NC(=O)COC(=O)c2ccccc2F)cc(OC)c1	1	-9	15	8	0	2	.	.
CN(C)S(=O)(=O)c1cccc(NC(=O)CNc2cccc(S(=O)(=O)N3CCCCC3)c2)c1	5	45*	24	19	.	33	3	20
O=S(=O)(NCc1cn2ccsc2n1)c1cccs1	-18	-6	-11	-27	0	-10	.	.
COc1ccccc1-[n+]1c(C)cc(/C=C2\Sc3ccccc3N2C)cc1C	0	82*	69*	62*	0	84*	-11	89*
CCc1nc2c(OCc3cc(Cl)cc(Cl)c3)cccn2c1N(C)C(=O)c1ccccc1F	1	-9	0	-2	.	7	.	.
CC1=C(C(=O)OCc2ccc3c(c2)OCO3)C(c2ccc(Cl)cc2)NC(=O)N1 (centres undefined)	59*	48*	65*	75*	0	62	29*	37
COc1ccc(-c2cc(C)no2)cc1S(=O)(=O)N1CCN(c2cccc(C)c2)C(C)C1 (centres undefined)	18	52*	5	0	0	13	11	54*
Cc1c(C(=O)NCCSCc2ccccc2)cccc1[N+](=O)[O-]	-11	12	-17	-19	0	-7	.	.
CC1(Cc2ccc(Cl)cc2)C(=O)Nc2ccc(-c3cccnc3)cc21 (centres undefined)	50	35	57	59	.	19	.	.
O=C1C2CC=C(Cl)CC2C(=O)N1CCc1c[nH]c2ccccc12 (centres undefined)	-21	-8	-2	-13	0	-2	.	.
CCN(CC)CC(C)(C)C(=O)/C=C/c1ccc(/C=C/C(=O)C(C)(C)CN(CC)CC)cc1	74*	93*	27	54	.	91*	89*	101*
Cc1nc2cc(-c3ccccc3)sc2c(=O)n1N	49	25	1	-16	0	-62	.	.
